Data taken from PubChem BioAssay AID504333 (National Center for Advancing Translational Sciences (NCATS), 2011).
Hit rate of the full screen: of about 360,000 compounds, about 16,000 (4.4%) were called active. Another 9% or so got no clear call; they are omitted. Calls come from the whole dose curve; as a rule, active = well fitted inhibition curve with a large enough effect; inconclusive = small, poorly fitted or top-dose-only effect; inactive = no such curve, though single readings can be large or run the other way. This excerpt belongs to a sample that is enriched for actives.

biological target: Bromodomain adjacent to zinc finger domain protein 2B (Homo sapiens) (UniProt Q9UIF8); assay: qHTS Assay for Inhibitors of BAZ2B; conditions: AlphaScreen BAZ2B-H3K14Ac peptide displacement; series mostly up to 114 µM; activity change, negative = inhibition: at the top concentration; note: nearly all actives have a fitted effect of over 60% in size
Excerpt: BAZ2B (bromodomain adjacent to zinc finger domain, 2B) belongs to a family of ubiquitously expressed bromodomain containing proteins, which biological function has not yet been elucidated. […] The interaction of BAZ2B with ISWI mediated by the BAZ1 motif has recently been described. […] The protocol is based on the AlphaScreen (PerkinElmer) displacement assay developed by NCGC [5], but uses the peptide ligand Biot-H3K14Ac, a high affinity binding partner for BAZ2B, in an AlphaScreen format. Although AlphaScreen has significant advantages with its utility in a variety of epigenetic target assays, the primary screening data provided in this deposition should be used with caution due to the prevalence of screening artifacts. The top compound concentration tested was 110uM in this assay, which increases number of actives and potential artifacts. An AlphaScreen counterscreen is highly recommended to be run against any putative actives to eliminate non-specific artifacts. Alternatively, one can use other AlphaScreen assays in PubChem to filter out promiscuous hits. Eberharter, A. et al. ACF1 improves the effectiveness of nucleosome mobilization by ISWI through PHD-histone contacts. The EMBO journal 23, 4029-4039. 2004. PMID: 15457208 [2] Jones, M.H. et al. A novel family of bromodomain genes. Genomics 63, 40-45. 2000. PMID: 10662543 [3] Yasgar, et al. Compound Management for Quantitative High-Throughput Screening. JALA. 2008 Apr;13(2):79-89. PMID: 18496600 [4] Inglese, et al. Quantitative high-throughput screening: a titration-based approach that efficiently identifies biological activities in large chemical libraries. Proc Natl Acad Sci. 1;103(31):11473-8. 2006. PMID: 16864780 [5] Quinn et al. A chemiluminescence-based method for identification of histone lysine methyltransferase inhibitors. Mol Biosyst 6(5): 782-8. 2010. PMID: 20567762 [6] Baell,Holloway. New substructure filters for removal of pan assay interference compounds (PAINS) from screening libraries and for their exclusion in bioassays. J Med Chem. 53(7):2719-40. 2010. PMID: 20131845 NIH Molecular Libraries Probe Production Network [MLPCN] NIH Chemical Genomics Center [NCGC] Structural Genomics Consortium (SGC) NIH Grant: 5U54 MH084681-02
To each well of a 1,536w plate, 2ul of BAZ2B protein (final 50nM) and 1ul biotinylated histone peptide acetylated at Lys14 [b-H3(5-23)K14Ac] (final 50nM) were added in 1x PBS buffer, pH 7.4, containing 0.01% Tween-20, using a nanoliter dispenser. Formation of a protein-peptide complex proceeded at room temperature for 30 min. A Kalypsys pin-tool was employed to transfer 23 nL of library compound solution in DMSO to each well. Following a 30 min incubation of the protein-peptide complex with compounds at room temperature, a mixture of 40 ug/mL each streptavidin-coated donor and nickel chelate acceptor AlphaScreen beads (final 10 ug/mL) were added in a 1ul dispense for a final volume of 4ul. A brief centrifugation followed (1000rpm, 1 min) and were then incubated protected from the light for 20 min at room temperature. Plates were read on an EnVision multilabel plate reader using the 1,536 plate HTS AlphaScreen aperture (excitation time 80 ms, measurement time 240 ms).
% is set by controls: 0 for no effect and ±100 for the full control effect; potency is the fitted concentration of half-maximal effect.

Chain of Bromodomain adjacent to zinc finger domain protein 2B (Homo sapiens) (Q9UIF8 whole entry, looked up, the tested form may be a part): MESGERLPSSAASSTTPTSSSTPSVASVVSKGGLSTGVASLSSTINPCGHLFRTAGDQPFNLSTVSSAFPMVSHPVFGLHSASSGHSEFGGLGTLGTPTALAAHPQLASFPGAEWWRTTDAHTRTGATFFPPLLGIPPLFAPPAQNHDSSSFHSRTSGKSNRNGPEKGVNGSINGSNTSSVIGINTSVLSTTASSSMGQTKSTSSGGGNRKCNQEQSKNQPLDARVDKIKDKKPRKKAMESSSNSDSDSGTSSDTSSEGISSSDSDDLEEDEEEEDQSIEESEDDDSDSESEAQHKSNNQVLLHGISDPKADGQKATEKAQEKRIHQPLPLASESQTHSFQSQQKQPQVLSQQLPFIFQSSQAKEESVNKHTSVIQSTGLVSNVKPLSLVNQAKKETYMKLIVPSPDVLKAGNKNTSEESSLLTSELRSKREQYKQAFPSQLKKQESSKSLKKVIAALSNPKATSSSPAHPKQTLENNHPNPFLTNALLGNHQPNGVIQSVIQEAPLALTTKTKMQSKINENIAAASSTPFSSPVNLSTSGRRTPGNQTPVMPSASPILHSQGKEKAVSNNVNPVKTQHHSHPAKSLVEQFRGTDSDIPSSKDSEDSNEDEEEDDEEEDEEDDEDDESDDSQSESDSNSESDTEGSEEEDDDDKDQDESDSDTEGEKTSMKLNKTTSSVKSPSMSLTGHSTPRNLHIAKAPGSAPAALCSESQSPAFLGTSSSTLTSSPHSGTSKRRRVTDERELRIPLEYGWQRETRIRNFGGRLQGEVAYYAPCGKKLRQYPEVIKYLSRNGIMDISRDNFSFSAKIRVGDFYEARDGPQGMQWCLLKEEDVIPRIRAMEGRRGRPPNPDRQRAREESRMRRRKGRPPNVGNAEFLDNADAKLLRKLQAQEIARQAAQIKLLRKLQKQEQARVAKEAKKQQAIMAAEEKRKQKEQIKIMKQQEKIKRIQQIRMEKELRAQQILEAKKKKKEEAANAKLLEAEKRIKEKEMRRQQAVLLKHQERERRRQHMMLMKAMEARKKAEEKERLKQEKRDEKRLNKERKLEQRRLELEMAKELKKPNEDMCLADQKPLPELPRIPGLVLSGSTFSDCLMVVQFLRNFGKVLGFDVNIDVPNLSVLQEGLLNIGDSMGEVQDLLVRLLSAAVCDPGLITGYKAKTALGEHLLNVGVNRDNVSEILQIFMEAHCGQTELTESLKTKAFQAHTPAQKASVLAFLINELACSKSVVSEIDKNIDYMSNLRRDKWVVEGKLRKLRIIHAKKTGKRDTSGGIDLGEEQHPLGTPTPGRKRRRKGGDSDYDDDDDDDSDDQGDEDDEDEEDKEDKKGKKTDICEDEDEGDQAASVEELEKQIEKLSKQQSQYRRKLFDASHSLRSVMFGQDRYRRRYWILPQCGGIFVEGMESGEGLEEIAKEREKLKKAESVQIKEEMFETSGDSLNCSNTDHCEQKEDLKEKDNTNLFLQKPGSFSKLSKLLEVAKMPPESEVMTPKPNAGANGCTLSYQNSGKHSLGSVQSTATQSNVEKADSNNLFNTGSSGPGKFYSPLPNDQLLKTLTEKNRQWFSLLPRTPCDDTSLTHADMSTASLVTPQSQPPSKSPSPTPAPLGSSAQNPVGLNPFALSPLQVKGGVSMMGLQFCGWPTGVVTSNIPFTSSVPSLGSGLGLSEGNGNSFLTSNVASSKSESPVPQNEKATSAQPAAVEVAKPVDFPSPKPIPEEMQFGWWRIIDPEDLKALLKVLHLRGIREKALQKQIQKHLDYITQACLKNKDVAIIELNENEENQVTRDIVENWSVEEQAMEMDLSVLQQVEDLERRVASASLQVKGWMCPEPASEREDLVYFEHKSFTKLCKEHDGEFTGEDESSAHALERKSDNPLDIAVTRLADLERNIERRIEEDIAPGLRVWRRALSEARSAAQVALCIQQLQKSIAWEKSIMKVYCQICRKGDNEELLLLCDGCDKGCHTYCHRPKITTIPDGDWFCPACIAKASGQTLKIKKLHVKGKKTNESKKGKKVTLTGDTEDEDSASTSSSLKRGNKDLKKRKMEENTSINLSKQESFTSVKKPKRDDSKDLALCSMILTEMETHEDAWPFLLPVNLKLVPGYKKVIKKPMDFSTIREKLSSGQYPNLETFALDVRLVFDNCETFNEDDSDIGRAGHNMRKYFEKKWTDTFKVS

Row | Compound | activity change, negative = inhibition | Potency
1 | O=C(Nc1ccc(F)cc1)N1CCN(c2ccc(F)cc2)CC1 | 2.02% (inactive) | –
2 | CC1=C(C(=O)OCC(C)C)C(c2ccc(OCc3ccccc3)cc2)N2C(=O)CCSC2=N1 (stereo unspecified) | -11.9% (inactive) | –
3 | Fc1ccccc1Oc1ncnc2c1oc1ccccc12 | 6.13% (inactive) | –
4 | O=[N+]([O-])c1cccc(/C=N/Nc2ncc(Br)cn2)c1 | 10.5% (inactive) | –
5 | Cc1ccc(S(=O)(=O)c2nc(NCCCn3ccnc3)sc2Cl)cc1 | -51.5% (inactive) | –
6 | Oc1c(C(c2ccccc2Cl)N2CCOCC2)sc2nc(-c3ccco3)nn12 (stereo unspecified) | -33.3% (inactive) | –
7 | CCN(CCCNC(=O)Cn1ncc2c([nH]c3ccccc32)c1=O)c1cccc(C)c1 | -10.1% (inactive) | –
8 | O=C(Nc1cccnc1)c1cc2cc(Br)ccc2oc1=O | – | 79.4 µM (active)
9 | Cc1cc(Nc2cccc(C(F)(F)F)c2)nc2ccc(NC(=O)c3ccc(=O)[nH]c3)cc12 | -5% (inactive) | –
10 | Cc1ccc2c(=O)c(C(=O)c3ccc(Cl)cc3)cn(CC(=O)NC3CCCCC3)c2n1 | 8.9% [at 57.1 µM] (inactive) | –
11 | Clc1cccc(N=C2NN=C(c3ccc4c(c3)OCCO4)CS2)c1 | -36.8% (inactive) | –
12 | CCOc1ccccc1OCCCNCc1ccccc1 | – | 79.4 µM (active)
13 | Cc1cc(Br)ccc1NC(=S)NC1CCCC1 | -19.8% (inactive) | –
14 | CCOC(=O)C1=C(c2ccc(OC)cc2)C(=O)c2ccccc2C1=O | – | 20 µM (active)
15 | CCOc1ccc(-c2cc(C)n3nc(C(=O)Nc4ccc(C)c(C)c4)cc3n2)cc1 | -6.73% (inactive) | –
16 | COc1cccc(-c2nnc(SCC(=O)N3CCC(C)CC3)o2)c1 | 2.96% (inactive) | –
17 | O=C(O)c1ccc2c(c1)C(=O)N(NC(=O)c1ccc(O)cc1)C2=O | -2.56% (inactive) | –
18 | COc1ccc(NC(=O)[C@H](NC(=O)[C@@H]2Cc3ccccc3CN2)c2ccccc2)cc1 | -11.2% (inactive) | –
19 | CC1CC(C)(C)NC(=S)N1CCC(=O)N1CCN(Cc2ccccc2)CC1 (stereo unspecified) | -0.357% (inactive) | –
20 | Cc1ccc(N=C2NC(=O)/C(=C/C=C/c3ccco3)S2)cc1C | – | 44.7 µM (active)
21 | COc1ccc(S(=O)(=O)c2c(Nc3ccc(C)cc3)sc(C(=O)c3ccc(C)cc3)c2N)cc1 | -14.2% (inactive) | –
22 | Cc1oc2ncnc(N3CCOCC3)c2c1C(=O)NCCc1ccccc1 | 9.18% [at 57.1 µM] (inactive) | –
23 | Cc1cc(F)ccc1S(=O)(=O)N1CCCOC1CNC(=O)C(=O)NCCC1=CCCCC1 (stereo unspecified) | 1.88% (inactive) | –
24 | COc1ccc(C)cc1Nc1nc(C)nc2c1oc1ccccc12 | -23.2% (inactive) | –
25 | COc1ccc(S(=O)(=O)NCC(c2ccc(N(C)C)cc2)N2CCc3ccccc32)cc1OC (stereo unspecified) | – | 11.2 µM (active)
26 | c1ccc(C2c3[nH]c4ccccc4c3CCN2Cc2cccn2-c2cccnc2)nc1 (stereo unspecified) | – | 31.6 µM (active)

Row | Compound | activity change, negative = inhibition | Potency
27 | Cc1cccc(N2CCN(C(=O)c3ccccc3NC(=O)C3CCCCC3C(=O)O)CC2)c1 (stereo unspecified) | -2.25% (inactive) | –
28 | CCOc1ccc(N(CC)S(=O)(=O)N2CCCC(C(=O)NCc3ccc(Cl)cc3)C2)cc1 (stereo unspecified) | -7.7% (inactive) | –
29 | COc1ccc(-c2nc(CN3CCN(c4ncccn4)CC3)c(C)o2)cc1C | -3.56% (inactive) | –
30 | Cc1c(Cl)cccc1NC(=O)C(=O)NCCc1csc2nc(-c3ccccc3F)nn12 | -7.32% (inactive) | –
31 | CCOC(=O)C1CCN(S(=O)(=O)c2cc(F)ccc2OC)CC1 | -4.46% (inactive) | –
32 | Cc1c(C)n(Cc2ccc(Cl)cc2)c2ccc(C(=O)NCCCN3CCOCC3)cc12 | – | 39.8 µM (active)
33 | O=C(NCCS(=O)(=O)N1CCN(c2ccc(F)cc2)CC1)c1ccccc1Br | -5.66% (inactive) | –
34 | O=S(=O)(c1ccc2nc(NCc3ccccc3Cl)ccc2c1)N1CCCCC1 | -19.2% (inactive) | –
35 | CCN1CCN(c2ncnc3c2cnn3-c2ccc(C)c(C)c2)CC1 | -2.62% (inactive) | –
36 | CN(C)S(=O)(=O)N1CCN(c2ccc([N+](=O)[O-])cc2)CC1 | -21.5% (inactive) | –
37 | Cc1ccc(-n2[nH]c(C)c(/C=N/N3C(=O)c4cccc5cccc(c45)C3=O)c2=O)cc1 | 1.55% (inactive) | –
38 | CCOc1ccc2nc(N3CCCC(C(=O)Nc4cc(C)ccc4C)C3)sc2c1 (stereo unspecified) | -6.74% (inactive) | –
39 | Cc1ccc(NC(=O)c2cc3cc(C)ccc3n2C)cc1 | -7.6% (inactive) | –
40 | Cc1cc2c(cc3c(SCc4cccc(Cl)c4)nnc(C)n32)o1 | – | 25.1 µM (active)
41 | CCOc1ccccc1NC(=O)Cn1c2ncccc2c(=O)n1-c1ccc(C)c(C)c1 | 5.16% (inactive) | –
42 | CN(C)[C@@H]1C(=O)C(C(N)=O)=C(O)[C@@]2(O)C(=O)C3=C(O)c4c(O)ccc(Cl)c4[C@@H](O)[C@H]3C[C@@H]12 | – | 10 µM (active)
43 | Cc1ccc(-c2noc(CSc3nnc(-c4ccc(Cl)cc4)n3C)n2)cc1 | -2.06% (inactive) | –
44 | CC(C)Cn1c(-c2ccc(S(=O)(=O)N3CCOCC3)cc2)csc1=Nc1cc(Cl)ccc1Cl | -37.6% (inactive) | –
45 | CCOC(=O)Cc1csc(NC(=O)CSc2nc(C)cc(=O)[nH]2)n1 | – | 50.1 µM (active)
46 | Cc1ccc(CCNC(=O)c2ccc3c(c2)N(Cc2cc(C)ccc2C)C(=O)c2ccccc2S3=O)cc1 (stereo unspecified) | -17.4% (inactive) | –
47 | Cc1cc(C)c(OCC(=O)N/N=C/c2ccco2)c(C)c1 | 3.11% (inactive) | –
48 | COc1ccc(CNC(=O)c2cc3cccc(OC)c3oc2=O)cc1 | -15.9% (inactive) | –
49 | Cc1cccc(C(CC(=O)NCC2(c3ccccc3)CCCC2)c2ccccc2)c1O (stereo unspecified) | 3.1% [at 57.1 µM] (inactive) | –
50 | O=C(NCc1ccccc1Cl)c1cccn1-c1nnc(N2CCCCC2)s1 | -15% (inactive) | –
51 | O=C(O)c1ccc(Cn2c(SCc3ccc(F)cc3)nc3ccncc32)cc1 | -1.05% (inactive) | –
